In PubChem BioAssay (Tox21):
“And” between values parts separate entries of the source, which are not always exact repeats. Equal entries are not always repeated. Results filed as inconclusive are left out. Where a structure was tested more than once in an assay, its records may differ in their call. The source made the active and inactive calls. Unless noted, the call rests on the fitted dose curve; in most records, active means well fitted curve in the direction sought with a large enough effect in the repeat runs; inconclusive means weak or mixed curves; inactive means no such curve, though single readings can be large; an effect the other way counts as inactive or inconclusive. Residues, ends and D or L forms follow the SMILES beside them.

Key:
[1] = qHTS assay to identify small molecule agonists of the hypoxia (HIF-1) signaling pathway - cell viability counter screen (AID 1224844; calls by dose curve; further: nearly all actives have a fitted effect of over 50% in size)
Outline: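 HRE-bla ME-180 cells, 2,000/well in 0.5% dialyzed FBS medium, treated 17 h at 37C with compounds. Viability read in the same wells as the bla reporter, by CellTiter-Glo luminescence after 30 min at room temperature.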

[2] = qHTS assay to identify small molecule agonists of H2AX (AID 1224845; active means well fitted activation curve with a large enough effect in the signal ratio in the repeat runs, not every such curve was filed as active; the % refers to the signal ratio)
Outline: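 Wild-type CHO-K1 cells plated overnight, then exposed 3 hr at 37C to compounds at 15 concentrations (0.76% DMSO). Lysed, then HTRF anti-pH2AX(S139)-cryptate/anti-H2AX-d2 detection after 24 hr at room temperature; emissions 665 and 620 nm.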

[3] = qHTS assay to identify small molecule agonists of the hypoxia (HIF-1) signaling pathway (AID 1224846; active means well fitted activation curve with a large enough effect in the signal ratio in the repeat runs, not every such curve was filed as active; the % refers to the signal ratio)
Outline: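 HRE-bla ME-180 beta-lactamase reporter cells in medium with 0.5% dialyzed FBS, pre-incubated 5 h then exposed to compounds 17 h at 37C, 5% CO2; reporter induction read with CCF4-AM FRET substrate.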

[4] = qHTS assay to identify small molecule agonists of H2AX - cell viability counter screen (AID 1224847; calls by dose curve; further: top concentration of the series differs between compounds; nearly all actives have a fitted effect of over 30% in size)
Outline: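 After overnight plating of 1000 CHO-K1 cells per well, a 15-concentration compound series was applied for 3 hr at 37C. Luminescence from CellTiter-Glo, read following 30 min at room temperature, reflected cell viability.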

[5] = qHTS RealTime-Glo MT Cell Viability Assay in HepG2 cells - 24 hour (AID 1224867); further: nearly all actives have a fitted effect of over 50% in size
Outline: (§1)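 HepG2 cells (600/well) were dispensed with RealTime-Glo reagents, incubated 5 h at 37 °C, then treated with compounds in DMSO for up to 40 h. Nonlytic NanoLuc luminescence reflecting viable cells was read at each stated time point.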

[6] = qHTS RealTime-Glo MT Cell Viability Assay in HEK293 cells - 32 hour (AID 1224868); further: top concentration of the series differs between compounds; nearly all actives have a fitted effect of over 50% in size
Outline: (§2)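 HEK293 cells seeded with NanoLuc/prosubstrate reagent, rested 5 h at 37 C, then dosed and kept at 37 C up to 40 h. Nonlytic real-time luminescence from viable cells read at 0, 8, 16, 24, 32 and 40 h.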

[7] = A CellTox Green Cytotoxicity Assay to monitor cytotoxicity in HEK293 cells - 0 hour (AID 1224869); further: nearly all actives have a fitted effect of over 50% in size
Outline: (§3)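 HEK293 cells, 600/well, were preincubated 5 hours and then exposed to compounds at 37 C for up to 40 hours. A cell-impermeant cyanine dye staining dead-cell DNA was read by fluorescence at 0, 8, 16, 24, 32 and 40 h time points.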

[8] = qHTS RealTime-Glo MT Cell Viability Assay in HepG2 cells - 40 hour (AID 1224870); further: nearly all actives have a fitted effect of over 50% in size
Outline: (§4)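 HepG2 cells mixed with RealTime-Glo MT reagents (NanoLuc plus cell-permeant prosubstrate) were seeded at 600 cells/well, incubated 5 h at 37 C/5% CO2, then pinned with compounds in DMSO; nonlytic luminescence tracked viability during 40 h treatment.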

[9] = A CellTox Green Cytotoxicity Assay to monitor cytotoxicity in HEK293 cells - 40 hour (AID 1224871); further: nearly all actives have a fitted effect of over 45% in size
Outline: as §3

[10] = qHTS RealTime-Glo MT Cell Viability Assay in HEK293 cells - 16 hour (AID 1224872)
Outline: as §2

[11] = qHTS RealTime-Glo MT Cell Viability Assay in HepG2 cells - 8 hour (AID 1224873); further: nearly all actives have a fitted effect of over 55% in size
Outline: as §4

[12] = A CellTox Green Cytotoxicity Assay to monitor cytotoxicity in HEK293 cells - 24 hour (AID 1224875); further: nearly all actives have a fitted effect of over 45% in size
Outline: as §3

[13] = A CellTox Green Cytotoxicity Assay to monitor cytotoxicity in HepG2 cells - 16 hour (AID 1224876); further: nearly all actives have a fitted effect of over 45% in size
Outline: (§5)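 HepG2 cells, 600/well, preincubated 5 h with CellTox Green dye, then exposed to Tox21 compounds in DMSO at 37 C for up to 40 h. Dead-cell DNA fluorescence read at the indicated time point.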

[14] = qHTS RealTime-Glo MT Cell Viability Assay in HepG2 cells - 32 hour (AID 1224877); further: nearly all actives have a fitted effect of over 55% in size
Outline: as §1

[15] = A CellTox Green Cytotoxicity Assay to monitor cytotoxicity in HepG2 cells - 24 hour (AID 1224878); further: nearly all actives have a fitted effect of over 45% in size
Outline: as §5

[16] = A CellTox Green Cytotoxicity Assay to monitor cytotoxicity in HepG2 cells - 40 hour (AID 1224879); further: nearly all actives have a fitted effect of over 40% in size
Outline: as §5

[17] = qHTS RealTime-Glo MT Cell Viability Assay in HEK293 cells - 0 hour (AID 1224880)
Outline: (§6)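 600 cells/well were plated with the nonlytic NanoLuc/prosubstrate reagent, pre-incubated 5 h, then given 23 nL of compound in DMSO. Incubation at 37 C for 40 h, with luminescence from viable-cell-reduced substrate read repeatedly from 0 h.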

[18] = qHTS assay to identify small molecule antagonists of the estrogen related receptor (ERR) signaling pathway from Tox21 library (AID 1224848); further: nearly all actives have a fitted effect of over 50% in size; further: potency means the concentration at half of the fitted maximal effect
Outline: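 Screening used an ERR reporter line supplied by NTP, exposed for 18 h at 37 C to library compounds delivered in DMSO. Signal was luciferase luminescence developed with ONE-Glo at room temperature for 30 min.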

[19] = qHTS assay to identify small molecule agonists of the estrogen related receptor (ERR) signaling pathway from Tox21 library (AID 1224849; calls by dose curve; further: nearly all actives have a fitted effect of over 15% in size); settings: ERR reporter cell line, ONE-Glo luciferase, 18 h
Outline: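 ERR reporter cells (NTP line) pre-incubated 6 hours at 37 C, then exposed to compounds for 18 hours at 37 C. ONE-Glo luciferase luminescence was read after 30 minutes at room temperature.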

[20] = qHTS RealTime-Glo MT Cell Viability Assay in HEK293 cells - 40 hour (AID 1224874); settings: RealTime-Glo luminescence; max response: stronger effect = lower value; further: nearly all actives have a fitted effect of over 50% in size
Outline: as §6
On the % scale 0 is the no-effect control and ±100 the full control effect.

COC(=O)[C@H](Cc1ccccc1)NC(=O)[C@@H](N)CC(=O)O (H-Asp-Phe-OMe)
inactive: Potency [1] | outcome [2] | outcome [3] | outcome [4] | Potency [5] | Potency [6] | outcome [7] | Potency [8] | Potency [9] | Potency [10] | outcome [11] | Potency [12] | Potency [13] | Potency [14] | Potency [15] | Potency [16] | Potency [17]

CC(O)CO (stereo not given)
inactive: Potency [1] | outcome [2] | outcome [3] | outcome [4] | Potency [18] | activity change, positive = activation ([19]; at 8.39 µM (top of the series)) -3.08% | activity change, positive = activation ([19]; at 92.4 µM (top of the series)) -3.85% and -1.76% | Potency [5] | Potency [6] | outcome [7] | Potency [8] | Potency [9] | Potency [10] | outcome [11] | Potency [12] | Potency [13] | Potency [14] | Potency [16] | Potency [17]

CCCCC(CC)COC(=O)/C=C/c1ccc(OC)cc1 (stereo not given)
inactive: Potency [1] | outcome [2] | outcome [3] | outcome [4] | Potency [18] | activity change, positive = activation ([19]; at 42.5 µM (top of the series)) -9.11% | activity change, positive = activation ([19]; at 92.4 µM (top of the series)) 7.09% and -5.92% | Potency [5] | Potency [6] | outcome [7] | Potency [8] | Potency [9] | Potency [10] | outcome [11] | max response [20] -5.76% and 7.72% and 2.19% | Potency [12] | Potency [13] | Potency [14] | Potency [16] | Potency [17]

O=C1CN(/N=C/c2ccc([N+](=O)[O-])o2)C(=O)N1
inactive: Potency [1] | outcome [2] | outcome [3] | outcome [4] | activity change, positive = activation ([19]; at 42.5 µM (top of the series)) -52% | activity change, positive = activation ([19]; at 92.4 µM (top of the series)) -64.2% and -59.1% | Potency [5] | Potency [6] | outcome [7] | Potency [8] | Potency [9] | Potency [10] | outcome [11] | max response [20] -21.3% and -17.7% | Potency [12] | Potency [13] | Potency [14] | Potency [15] | Potency [16] | Potency [17]
active: Potency [18] 19.3 µM and 30.6 µM and 21.1 µM

CC(O)C(=O)O (stereo not given)
inactive: Potency [1] | outcome [2] | outcome [3] | outcome [4] | Potency [5] | Potency [6] | outcome [7] | Potency [8] | Potency [9] | Potency [10] | outcome [11] | max response [20] 13.3% and 7.35% and 12.9% | Potency [12] | Potency [13] | Potency [14] | Potency [16] | Potency [17]

Cc1noc(NS(=O)(=O)c2ccc(N)cc2)c1C
inactive: Potency [1] | outcome [2] | outcome [3] | outcome [4] | Potency [5] | Potency [6] | outcome [7] | Potency [8] | Potency [9] | Potency [10] | outcome [11] | max response [20] 3.99% and 6.51% and 6.27% | Potency [12] | Potency [13] | Potency [14] | Potency [16] | Potency [17]

O=C(O)C(=O)O
inactive: Potency [1] | outcome [2] | outcome [3] | outcome [4] | Potency [5] | Potency [6] | outcome [7] | Potency [8] | Potency [9] | Potency [10] | outcome [11] | Potency [12] | Potency [13] | Potency [14] | Potency [15] | Potency [16] | Potency [17]

NC(=O)NC1NC(=O)NC1=O (stereo not given)
inactive: Potency [1] | outcome [2] | outcome [3] | outcome [4] | Potency [5] | Potency [6] | outcome [7] | Potency [8] | Potency [9] | Potency [10] | outcome [11] | max response [20] 4.83% and -16.4% and 0.282% | Potency [12] | Potency [13] | Potency [14] | Potency [15] | Potency [16] | Potency [17]

CCCCC1C(=O)N(c2ccccc2)N(c2ccccc2)C1=O
inactive: Potency [1] | outcome [2] | outcome [3] | outcome [4] | activity change, positive = activation ([19]; at 42.5 µM (top of the series)) 2.49% | activity change, positive = activation ([19]; at 92.4 µM (top of the series)) -34.5% and -44.9% | Potency [5] | Potency [6] | outcome [7] | Potency [8] | Potency [9] | Potency [10] | outcome [11] | Potency [12] | Potency [13] | Potency [14] | Potency [16] | Potency [17]
61.1 µM (active) and inactive: Potency [18]

O=C(O)CCC(=O)O
inactive: Potency [1] | outcome [2] | outcome [3] | outcome [4] | Potency [18] | activity change, positive = activation ([19]; at 42.5 µM (top of the series)) 5.73% | activity change, positive = activation ([19]; at 92.4 µM (top of the series)) 5.97% and 1.48% | Potency [5] | Potency [6] | outcome [7] | Potency [8] | Potency [9] | Potency [10] | outcome [11] | max response [20] 9.17% and -2.49% and -2.75% | Potency [12] | Potency [13] | Potency [14] | Potency [15] | Potency [16] | Potency [17]

OCCc1ccccc1
inactive: Potency [1] | outcome [2] | outcome [3] | outcome [4] | Potency [5] | Potency [6] | outcome [7] | Potency [8] | Potency [9] | Potency [10] | outcome [11] | max response [20] 6.34% and 10.1% and 6.75% | Potency [12] | Potency [13] | Potency [14] | Potency [16] | Potency [17]

O=C(c1ccccc1)C(O)c1ccccc1 (stereo not given)
inactive: Potency [1] | outcome [2] | outcome [3] | outcome [4] | Potency [5] | Potency [6] | outcome [7] | Potency [8] | Potency [9] | Potency [10] | outcome [11] | Potency [12] | Potency [13] | Potency [14] | Potency [15] | Potency [16] | Potency [17]
